# Assay outcomes as filed in PubChem.
# MCF10A rerep: DNA re-replication induction in MCF 10a cells; MCF 10A DNA re-replication, Hoechst nuclear intensity, 48 h; Potency, µM (doses to about 46.1 µM), without a hit: top-dose activity, positive = re-replication, usual class: activators; hit rate 2.9% among 350,000; AID 624296; also: potency is read from the fitted curve at half-maximal effect; % of control where 0% means no effect; nearly all actives have a fitted effect of over 50% in size
# TDP1 cell CPT: DT40-hTDP1 cell growth loss with CPT; chicken DT40 Tdp1-/-;hTDP1 cells + 20 nM CPT, ATP luminescence, 48 h; AID 686979; hit rate 12% among 420,000; Potency, µM (titrated, usually from 46.2 µM), for inactives: at the top dose activity change, negative = growth inhibition, hits mostly inhibitors; also: potency is read from the fitted curve at half-maximal effect; % is scaled to controls: 0 for no effect and ±100 for the full control effect; nearly all actives have a fitted effect of over 55% in size
#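 Chicken DT40 Tdp1-/- cells stably complemented with human TDP1 were seeded at 400 cells/well in medium containing 20 nM camptothecin, exposed to pin-transferred compounds, and grown at 37 °C for at least 48 hr. Viability was read as ATP luminescence.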
# IL1B secr inh: inhibitors of inflammasome signaling (IL-1 beta secretion) | THP-1 LPS/ATP IL-1B secretion, AlphaLISA, 16 h; stronger effect = lower value | activity change, % at 57.5 µM | hit rate 4.7% among 360,000 | AID 743279; in the data active = activity change below about -50%; inconclusive = mostly about -30% to -49%; also: % is scaled to controls: 0 for no effect and ±100 for the full control effect
#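 Secreted IL-1B measured by AlphaLISA bead assay after 16 h compound exposure of THP-1 cells; compounds (final up to 57.5 uM) added 1 h before LPS (250 ng/mL) and ATP (1.25 mM) stimulation; lower signal means less secretion.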
# SW480 rerep: inducers of DNA re-replication in SW480 colon cancer cells. AID 624297. Potency, µM (series often up to 46.1 µM), for inactives: at the highest dose re-replication activation, actives largely listed as activators. hit rate 1.8% among 340,000. SW480 DNA re-replication, Hoechst DNA content imaging, 48 h; also: potency is read from the fitted curve at half-maximal effect; % of control where 0% means no effect; nearly all actives have a fitted effect of over 55% in size
#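 Image-based DNA-content assay: after two days of treatment, nuclei were labelled with the DNA dye Hoechst and imaged, and hits were compounds raising the count of nuclei showing high fluorescence intensity.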
# TDP1 cell noCPT: qHTS for Inhibitors of human tyrosyl-DNA phosphodiesterase 1 (TDP1): qHTS in cells in absence of CPT | Potency, µM (titrated, usually from 46.2 µM), for inactives: top-dose activity change, negative = growth inhibition, most hits filed as inhibitors | DT40 Tdp1-/- hTDP1 cells, no CPT, ATP luminescence, 48 h | hit rate 15% among 420,000; also: potency is read from the fitted curve at half-maximal effect; % is scaled to controls: 0 for no effect and ±100 for the full control effect; nearly all actives have a fitted effect of over 55% in size
#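 Cells were dispensed at 400 per well, compounds added by pin tool, plates incubated ≥48 hr at 37 °C, then CellTiter-Glo added for 30 min at room temperature before luminescence reading. Line: DT40 Tdp1-/- complemented with hTDP1; camptothecin omitted.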
# Chronic BCR inh: chronic active BCR signaling inhibition; hit rate 0.05% among 340,000; ABC-DLBCL IkBa-CBG/CBR reporter, luminescence ratio, 4 h; Potency, µM (highest dose often 46.1 µM), inactives show at the highest dose activity change, negative = inhibition, hits mostly inhibitors; active = well fitted inhibition curve with a large enough effect in the signal ratio, with a control signal flat, not every such curve was filed as active; inconclusive = small, poorly fitted or top-dose-only effect, or effect the other way, or a change in a side signal; the % refers to the signal ratio;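 also: potency is read from the fitted curve at half-maximal effect; plate controls were basal doxycycline-induced cells for no effect and cells given 10 µM MG132 for full effect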
#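 Cell line TMD8 (human ABC DLBCL), stably expressing tet-inducible CBG68-IkBa fusion and CBR; IMDM/0.5% FBS; cpd up to 46 uM; dox induction, 4 h, 37C/5% CO2; dual luminescence; green/red ratio; MG132 control.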
# Numbers without * were called inactive; ? = inconclusive; . = not tested or not shown; [ ] = remark or other dose. In the library only some 19% were active in any assay of this set; here they are far more common. Unless noted, calls follow the shape of the dose curve; as a rule, active = well fitted curve in the direction sought with a large enough effect; inconclusive = small, poorly fitted or top-dose-only effect, or another doubt; inactive = no such curve, though single readings can be large; an effect the other way counts as inactive or inconclusive.
SMILES,MCF10A rerep,TDP1 cell CPT,IL1B secr inh,SW480 rerep,TDP1 cell noCPT,Chronic BCR inh
O=[N+]([O-])c1ccc(-[n+]2ccc3ccccc3c2)c([N+](=O)[O-])c1,?,1.03µM*,-104.8*,?,1.3µM*,?
COc1ccc(S(=O)(=O)NNC(=O)c2cc3c4ccccc4n(C)c3s2)cc1,11.9%,2.91µM*,40.5,?,4.11µM*,-0.3%
CCCCNC(=O)C1(C)CCCCN1C(=O)c1cc(OC)ccc1Br (stereo not drawn),.,?,-95.9*,.,?,.
Cc1ccc(C)c(CN2CCc3nnc(CNC(=O)c4cc(C)oc4C)n3CC2)c1,.,?,.,.,-20.5%,.
Cc1cc(C)c2[nH]c(=O)c(CN(Cc3ccco3)C(=O)c3cccs3)cc2c1,.,.,.,.,.,11.9%
COC(=O)c1c(NC(=O)CSc2n[nH]c(N)n2)sc(C)c1C,14.4%,5.4%,-11.0,-2.6%,0.4%,-2.2%
CC(C)c1ccc(-c2noc(SCC(=O)N3CCCCC3)n2)cc1,.,?,.,.,11.6µM*,.
CC1CCN(C(=O)C(C)OC(=O)c2ccc(S(C)(=O)=O)c([N+](=O)[O-])c2)CC1 (stereo not drawn),.,0.891µM*,.,.,2.24µM*,.
CCCNC(=O)C1(C)CCCN(Cc2cccc(Oc3ccccc3)c2)C1 (stereo not drawn),.,?,-1.5,.,?,.
CCOC(=O)c1sc2nc(C)nc(N3CCN(S(=O)(=O)c4ccccc4)CC3)c2c1C,-1.1%,8.2µM*,24.8,-1.5%,6.51µM*,0.3%
Cc1ccc(-c2nnc(N3CCCCC3)c3ccccc23)cc1,3.9%,?,-55.7*,0.4%,23.1µM*,-0.4%
COC(=O)[C@@H](c1ccccc1)N(C)S(=O)(=O)c1cccc(S(=O)(=O)N(C)[C@@H](C(=O)OC)c2ccccc2)c1,?,5.8µM*,-10.6,7.0%,3.66µM*,23.1%
COc1ccc(CCNC(=O)C(=O)NCC(c2cccs2)S(=O)(=O)c2ccc(C)cc2)cc1 (stereo not drawn),.,?,.,.,9.2µM*,?
C=C1C[C@]23CC[C@H]4C(CO)(CO)C[C@@H](O)C[C@@]4(C)[C@@H]2CC[C@H]1C3,.,?,.,.,-28.7%[9.04 µM],.
Cn1nnc2c(N3CCN(c4ccccc4Cl)CC3)ncnc21,.,?,.,.,?,-0.7%
COc1ccc(N2C(=O)c3ccccc3NC2c2ccc(OC)c(COc3ccccn3)c2)cc1 (stereo not drawn),1.1%,?,-12.0,18.0%,?,-21.2%
Cc1ccc(NC(=O)CSc2nc(-c3ccco3)cc(C(F)(F)F)n2)cc1,.,2.06µM*,.,.,3.26µM*,.
CCOC(=O)N1CCN(C(=O)c2cc(S(=O)(=O)N3CCCC3)cn2C)CC1,2.1%,-3.7%,1.6,0.4%,5.8%,7.5%
Cc1ccsc1C(=O)N1CC(=O)Nc2ccccc21,?,?,-20.1,-5.4%[9.22 µM],23.1µM*,1.5%
CCCCc1cc(=O)oc2cc(OC(C)C(=O)NCC3CCC(C(=O)O)CC3)c(Cl)cc12 (stereo not drawn),?,-23.0%,5.2,?,-20.1%,16.5%
CCOC(=O)c1ccc(S(=O)(=O)N2CCN(CC(O)COc3ccc(C#N)cc3)CC2)cc1 (stereo not drawn),-0.1%,?,7.7,4.6%,18.4µM*,-3.6%
CCOc1ccc(C(C(=O)NC(C)(C)C)N(CCOC)C(=O)CCC(=O)Nc2ccccn2)cc1 (stereo not drawn),12.5%,23.1%,41.3,-1.2%,2.4%,2.6%
Cc1ccc(C(=O)NCCC(C)C)cc1NC(=O)c1nsc2ccccc12,.,16.4µM*,.,.,?,.
COc1ccc2nc(C)cc(Nc3ccccc3OC)c2c1,.,?,26.9,.,?,.
CCOc1cc(Br)c(CC(=O)NC2CCCCCC2)cc1OCC,?,?,-5.3,1.7%,20.6µM*,8.1%
SMILES,MCF10A rerep,TDP1 cell CPT,IL1B secr inh,SW480 rerep,TDP1 cell noCPT,Chronic BCR inh
O=C(NCCC(NS(=O)(=O)OCC(Cl)(Cl)Cl)c1ccccc1)C(F)(F)F (stereo not drawn),-2.4%,?,14.0,-8.4%,?,-3.9%
CCCCCC(=O)Nc1ccc(NC(=O)c2cc3ccccc3o2)c(OC)c1,.,6.51µM*,.,.,4.61µM*,.
CC(C)=CCN1CCN(CCC2=C(C)CCCC2(C)C)CC1CCO (stereo not drawn),?,?,?,-8.3%,?,-1.1%
c1ccc(NC2=NCCN2CCCC2CCCCC2)cc1,8.7%,16.4µM*,-61.1*,0.259µM*,23.1µM*,-12.3%
Cc1c(C)n2c(SCC(=O)N3CCN(c4ccccc4)CC3)nnc2[nH]c1=O,-4.4%,-22.4%,2.6,-1.5%,22.6%,-1.1%
CN1CCN(/N=C/c2ccc(-c3ccc([N+](=O)[O-])cc3Cl)o2)CC1,10.7%,-13.4%,-80.5*,15.6%,?,6.4%
CCOC(=O)c1nn(-c2ccccc2)c(C#N)c1N,1.4%,16.0%,-20.2,-0.6%,-9.4%,10.4%
S=c1[nH]cnc2sc(Nc3ccccc3)nc12,19.5%,14.6µM*,-6.2,?,14.6µM*,?
CC(C)(C)OC(=O)NCCCC[C@H](NC(=O)c1[nH]cnc1C(=O)N[C@@H](Cc1ccccc1)C(=O)OC(C)(C)C)C(=O)OC(C)(C)C,29.1%,20.6µM*,-55.7*,-0.7%[9.22 µM],9.2µM*,7.8%
COc1cccc(Nc2nc(CN)cs2)n1,.,-21.1%,24.0,.,?,.
COc1cccc2c1cc1c(=O)n(CC(=O)N3CCN(c4ccc(Cl)cc4)CC3)nc(C)n12,.,-5.4%,.,.,-11.7%,.
